Experiment [1] addresses High affinity nerve growth factor receptor (Homo sapiens) (UniProt P04629). The settings on record: at 1 µM.
Experiment [2] deals with BDNF/NT-3 growth factors receptor (Homo sapiens) (UniProt Q16620). The settings on record: at 0.1 µM.
For experiment [3] the target is unchanged. As to conditions: at 1 µM.
The target in experiment [4] is NT-3 growth factor receptor (Homo sapiens) (UniProt Q16288). The settings on record: at 0.1 µM.
For experiment [5] the target is unchanged. The settings on record: at 1 µM.
In experiment [6] the target is T1, Tyrosine-protein kinase TXK (Homo sapiens) (UniProt P42681).
T1 sequence (whole entry): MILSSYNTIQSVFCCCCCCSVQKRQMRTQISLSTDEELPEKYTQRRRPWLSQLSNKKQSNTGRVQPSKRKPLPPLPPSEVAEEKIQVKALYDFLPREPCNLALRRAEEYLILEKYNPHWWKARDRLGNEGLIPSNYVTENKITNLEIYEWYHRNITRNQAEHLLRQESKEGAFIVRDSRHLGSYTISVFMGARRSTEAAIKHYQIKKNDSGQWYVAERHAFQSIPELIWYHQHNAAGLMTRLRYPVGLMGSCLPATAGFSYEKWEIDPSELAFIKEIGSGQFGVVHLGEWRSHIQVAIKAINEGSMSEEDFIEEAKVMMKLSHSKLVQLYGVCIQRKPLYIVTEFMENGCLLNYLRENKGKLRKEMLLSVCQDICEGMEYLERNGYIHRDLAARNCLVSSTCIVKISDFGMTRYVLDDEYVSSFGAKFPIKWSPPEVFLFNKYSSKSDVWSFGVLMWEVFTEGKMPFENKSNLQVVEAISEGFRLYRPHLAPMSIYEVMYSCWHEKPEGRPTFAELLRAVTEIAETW
The settings on record: at 0.1 µM.

The target of experiment [7] is T1, Tyrosine-protein kinase TXK (Homo sapiens). As to conditions: at 1 µM.
Experiment [8] addresses Non-receptor tyrosine-protein kinase TYK2 (Homo sapiens) (UniProt P29597). The settings on record: at 0.1 µM.
Experiment [9] addresses T2, Dual specificity protein kinase TTK (Homo sapiens) (UniProt P33981).
T2 sequence (whole entry): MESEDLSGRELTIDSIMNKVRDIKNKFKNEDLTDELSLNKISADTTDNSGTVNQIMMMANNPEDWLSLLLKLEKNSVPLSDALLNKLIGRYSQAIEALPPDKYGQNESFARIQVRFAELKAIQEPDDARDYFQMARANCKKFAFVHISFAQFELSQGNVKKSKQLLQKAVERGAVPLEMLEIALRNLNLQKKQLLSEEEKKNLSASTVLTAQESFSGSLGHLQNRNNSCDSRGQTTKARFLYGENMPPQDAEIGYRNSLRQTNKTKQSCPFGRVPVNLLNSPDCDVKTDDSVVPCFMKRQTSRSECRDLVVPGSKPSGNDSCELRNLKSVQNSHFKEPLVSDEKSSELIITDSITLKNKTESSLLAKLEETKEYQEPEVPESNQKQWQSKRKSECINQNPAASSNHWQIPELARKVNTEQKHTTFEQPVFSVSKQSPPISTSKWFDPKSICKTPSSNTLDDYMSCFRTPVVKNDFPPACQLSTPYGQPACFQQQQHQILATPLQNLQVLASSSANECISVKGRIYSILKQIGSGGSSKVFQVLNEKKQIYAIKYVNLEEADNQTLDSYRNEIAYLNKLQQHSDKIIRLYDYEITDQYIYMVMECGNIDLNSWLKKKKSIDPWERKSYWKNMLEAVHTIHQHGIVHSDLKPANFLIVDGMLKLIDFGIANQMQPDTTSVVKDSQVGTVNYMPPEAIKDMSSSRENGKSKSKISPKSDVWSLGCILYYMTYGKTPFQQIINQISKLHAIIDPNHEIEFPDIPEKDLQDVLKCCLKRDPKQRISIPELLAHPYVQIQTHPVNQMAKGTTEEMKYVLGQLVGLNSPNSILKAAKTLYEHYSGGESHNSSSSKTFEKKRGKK
As to conditions: at 1 µM.

For experiment [10], the target named is T3, Aurora kinase A (Homo sapiens) (UniProt O14965).
T3 sequence (whole entry): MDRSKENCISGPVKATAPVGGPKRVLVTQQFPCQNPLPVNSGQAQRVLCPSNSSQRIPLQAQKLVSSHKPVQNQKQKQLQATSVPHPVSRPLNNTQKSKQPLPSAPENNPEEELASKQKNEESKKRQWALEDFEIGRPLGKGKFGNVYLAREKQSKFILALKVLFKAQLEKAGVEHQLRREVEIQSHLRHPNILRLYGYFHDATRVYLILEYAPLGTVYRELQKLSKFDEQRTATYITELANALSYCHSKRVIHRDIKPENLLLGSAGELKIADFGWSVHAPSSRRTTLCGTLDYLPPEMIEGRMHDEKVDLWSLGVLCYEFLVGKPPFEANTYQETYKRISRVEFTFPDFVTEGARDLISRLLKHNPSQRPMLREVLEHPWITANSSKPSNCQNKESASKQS
As to conditions: at 0.1 µM.

Experiment [11] addresses T3, Aurora kinase A (Homo sapiens). The settings on record: at 1 µM.
Experiment [12] addresses Aurora kinase B (Homo sapiens) (UniProt Q96GD4). As to conditions: at 0.1 µM.
The target is the same in experiment [13]. As to conditions: at 1 µM.
Experiment [14] deals with T4, Aurora kinase C (Homo sapiens) (UniProt Q9UQB9).
T4 sequence (whole entry): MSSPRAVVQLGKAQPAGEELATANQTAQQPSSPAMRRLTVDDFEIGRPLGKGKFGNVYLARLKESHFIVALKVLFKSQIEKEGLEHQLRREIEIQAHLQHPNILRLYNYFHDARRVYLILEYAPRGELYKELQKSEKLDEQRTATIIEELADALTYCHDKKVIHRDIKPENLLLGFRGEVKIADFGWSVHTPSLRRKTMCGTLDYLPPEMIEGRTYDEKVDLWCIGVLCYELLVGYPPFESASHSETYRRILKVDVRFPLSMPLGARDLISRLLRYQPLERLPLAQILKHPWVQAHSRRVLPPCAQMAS
As to conditions: at 0.1 µM.

For experiment [15], the target named is T4, Aurora kinase C (Homo sapiens). As to conditions: at 1 µM.
In experiment [16] the target is Serine/threonine-protein kinase 10 (Homo sapiens) (UniProt O94804). The settings on record: at 0.1 µM.
Experiment [17] shares this target. The settings on record: at 1 µM.
Experiment [18] addresses T5, Mitogen-activated protein kinase kinase kinase kinase 2 (Homo sapiens) (UniProt Q12851).
T5 sequence (whole entry): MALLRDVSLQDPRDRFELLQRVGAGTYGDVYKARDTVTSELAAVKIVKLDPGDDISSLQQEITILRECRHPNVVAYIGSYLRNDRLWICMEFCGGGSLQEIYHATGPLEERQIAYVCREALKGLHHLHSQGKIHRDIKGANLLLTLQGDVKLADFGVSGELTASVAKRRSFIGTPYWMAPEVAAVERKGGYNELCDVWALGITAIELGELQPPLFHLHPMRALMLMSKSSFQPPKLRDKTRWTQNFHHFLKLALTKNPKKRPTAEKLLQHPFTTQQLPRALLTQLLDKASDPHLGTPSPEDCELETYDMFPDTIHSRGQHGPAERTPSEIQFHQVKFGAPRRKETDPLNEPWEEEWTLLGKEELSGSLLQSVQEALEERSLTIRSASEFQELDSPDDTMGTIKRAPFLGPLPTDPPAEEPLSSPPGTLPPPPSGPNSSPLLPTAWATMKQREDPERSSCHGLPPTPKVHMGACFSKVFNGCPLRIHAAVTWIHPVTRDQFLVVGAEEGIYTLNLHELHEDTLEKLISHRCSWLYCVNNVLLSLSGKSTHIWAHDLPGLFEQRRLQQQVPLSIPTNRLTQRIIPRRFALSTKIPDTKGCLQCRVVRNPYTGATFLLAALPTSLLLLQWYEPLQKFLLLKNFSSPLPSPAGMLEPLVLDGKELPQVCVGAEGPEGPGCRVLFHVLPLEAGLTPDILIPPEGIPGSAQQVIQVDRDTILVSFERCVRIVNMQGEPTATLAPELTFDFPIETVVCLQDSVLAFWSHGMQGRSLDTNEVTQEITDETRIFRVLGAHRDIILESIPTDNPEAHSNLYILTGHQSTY
As to conditions: at 0.1 µM.

The target of experiment [19] is T5, Mitogen-activated protein kinase kinase kinase kinase 2 (Homo sapiens). The settings on record: at 1 µM.
Experiment [20] addresses Mitogen-activated protein kinase kinase kinase kinase 4 (Homo sapiens) (UniProt O95819). As to conditions: at 0.1 µM.

Inhibition data for six compounds are collected here from ChEMBL document CHEMBL1961873, “Compounds: GSK PKIS; Assays: Nanosyn kinase panel” (2012).

NT-3 growth factor receptor (Homo sapiens), sequence (Q16288 32-839 limits assumed): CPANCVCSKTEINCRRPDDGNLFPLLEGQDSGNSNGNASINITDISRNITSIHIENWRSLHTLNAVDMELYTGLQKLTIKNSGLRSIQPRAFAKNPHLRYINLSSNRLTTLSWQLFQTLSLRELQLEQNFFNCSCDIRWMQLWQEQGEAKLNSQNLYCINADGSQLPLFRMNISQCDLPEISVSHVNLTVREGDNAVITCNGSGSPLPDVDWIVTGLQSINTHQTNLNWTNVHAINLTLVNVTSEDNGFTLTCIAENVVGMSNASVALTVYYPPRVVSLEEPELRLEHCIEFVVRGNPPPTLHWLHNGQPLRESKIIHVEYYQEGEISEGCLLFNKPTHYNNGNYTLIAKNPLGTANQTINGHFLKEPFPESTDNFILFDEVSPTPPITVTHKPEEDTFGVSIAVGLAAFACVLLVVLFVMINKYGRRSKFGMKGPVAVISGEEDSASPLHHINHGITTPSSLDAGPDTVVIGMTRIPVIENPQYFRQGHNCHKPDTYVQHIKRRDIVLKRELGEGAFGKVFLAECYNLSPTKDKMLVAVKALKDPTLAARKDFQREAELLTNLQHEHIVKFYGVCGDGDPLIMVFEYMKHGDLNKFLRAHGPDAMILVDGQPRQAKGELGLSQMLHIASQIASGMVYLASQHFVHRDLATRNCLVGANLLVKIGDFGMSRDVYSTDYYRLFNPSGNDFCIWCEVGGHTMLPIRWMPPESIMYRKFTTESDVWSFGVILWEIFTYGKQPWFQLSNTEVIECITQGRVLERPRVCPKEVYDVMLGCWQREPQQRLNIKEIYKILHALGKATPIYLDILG
Serine/threonine-protein kinase 10 (Homo sapiens), sequence (O94804 whole entry, looked up): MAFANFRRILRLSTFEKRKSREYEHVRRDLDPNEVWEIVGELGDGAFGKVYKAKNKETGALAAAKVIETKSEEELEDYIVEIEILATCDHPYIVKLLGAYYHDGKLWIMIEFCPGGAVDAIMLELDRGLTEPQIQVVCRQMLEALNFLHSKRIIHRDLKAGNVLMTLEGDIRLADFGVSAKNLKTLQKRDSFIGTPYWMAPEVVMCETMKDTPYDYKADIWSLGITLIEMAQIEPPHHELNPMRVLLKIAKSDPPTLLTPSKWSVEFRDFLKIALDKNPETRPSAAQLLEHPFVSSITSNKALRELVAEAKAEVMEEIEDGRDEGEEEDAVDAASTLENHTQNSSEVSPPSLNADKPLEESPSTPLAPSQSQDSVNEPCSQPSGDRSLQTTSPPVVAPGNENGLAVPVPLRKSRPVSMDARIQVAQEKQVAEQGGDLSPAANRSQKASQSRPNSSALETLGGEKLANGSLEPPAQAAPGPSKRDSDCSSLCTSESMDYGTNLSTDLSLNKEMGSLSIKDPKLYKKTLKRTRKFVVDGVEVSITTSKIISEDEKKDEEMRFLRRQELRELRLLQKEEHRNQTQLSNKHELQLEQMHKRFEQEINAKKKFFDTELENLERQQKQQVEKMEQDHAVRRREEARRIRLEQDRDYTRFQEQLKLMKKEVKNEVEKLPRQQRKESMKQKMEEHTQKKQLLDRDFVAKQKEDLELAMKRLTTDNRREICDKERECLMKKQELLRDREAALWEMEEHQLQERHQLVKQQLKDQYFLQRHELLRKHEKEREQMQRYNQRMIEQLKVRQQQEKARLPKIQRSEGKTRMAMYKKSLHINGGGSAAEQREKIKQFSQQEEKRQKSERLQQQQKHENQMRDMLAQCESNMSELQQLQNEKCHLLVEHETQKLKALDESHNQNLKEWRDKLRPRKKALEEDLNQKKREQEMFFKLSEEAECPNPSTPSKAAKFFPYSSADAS
High affinity nerve growth factor receptor (Homo sapiens), sequence (P04629 33-796 limits assumed): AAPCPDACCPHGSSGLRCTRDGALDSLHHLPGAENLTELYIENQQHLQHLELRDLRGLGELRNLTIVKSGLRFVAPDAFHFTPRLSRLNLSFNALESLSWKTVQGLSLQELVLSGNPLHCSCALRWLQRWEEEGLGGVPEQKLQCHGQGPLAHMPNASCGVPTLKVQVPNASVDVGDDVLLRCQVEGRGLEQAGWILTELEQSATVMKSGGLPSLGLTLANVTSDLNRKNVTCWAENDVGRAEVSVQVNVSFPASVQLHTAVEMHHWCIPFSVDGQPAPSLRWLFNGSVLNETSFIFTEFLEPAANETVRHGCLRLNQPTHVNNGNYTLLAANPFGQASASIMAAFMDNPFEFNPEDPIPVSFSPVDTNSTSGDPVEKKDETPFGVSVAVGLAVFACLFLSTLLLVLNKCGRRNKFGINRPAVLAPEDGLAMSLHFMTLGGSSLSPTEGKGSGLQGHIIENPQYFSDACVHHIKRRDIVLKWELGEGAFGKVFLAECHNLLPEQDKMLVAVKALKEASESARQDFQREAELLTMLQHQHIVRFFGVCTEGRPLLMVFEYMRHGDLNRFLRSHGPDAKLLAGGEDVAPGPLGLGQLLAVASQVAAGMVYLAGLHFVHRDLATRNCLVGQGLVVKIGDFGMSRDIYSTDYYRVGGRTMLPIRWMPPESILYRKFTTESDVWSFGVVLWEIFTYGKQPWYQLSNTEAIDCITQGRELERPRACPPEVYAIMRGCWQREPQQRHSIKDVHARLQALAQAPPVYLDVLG
Mitogen-activated protein kinase kinase kinase kinase 4 (Homo sapiens), sequence (O95819 2-1239 limits assumed): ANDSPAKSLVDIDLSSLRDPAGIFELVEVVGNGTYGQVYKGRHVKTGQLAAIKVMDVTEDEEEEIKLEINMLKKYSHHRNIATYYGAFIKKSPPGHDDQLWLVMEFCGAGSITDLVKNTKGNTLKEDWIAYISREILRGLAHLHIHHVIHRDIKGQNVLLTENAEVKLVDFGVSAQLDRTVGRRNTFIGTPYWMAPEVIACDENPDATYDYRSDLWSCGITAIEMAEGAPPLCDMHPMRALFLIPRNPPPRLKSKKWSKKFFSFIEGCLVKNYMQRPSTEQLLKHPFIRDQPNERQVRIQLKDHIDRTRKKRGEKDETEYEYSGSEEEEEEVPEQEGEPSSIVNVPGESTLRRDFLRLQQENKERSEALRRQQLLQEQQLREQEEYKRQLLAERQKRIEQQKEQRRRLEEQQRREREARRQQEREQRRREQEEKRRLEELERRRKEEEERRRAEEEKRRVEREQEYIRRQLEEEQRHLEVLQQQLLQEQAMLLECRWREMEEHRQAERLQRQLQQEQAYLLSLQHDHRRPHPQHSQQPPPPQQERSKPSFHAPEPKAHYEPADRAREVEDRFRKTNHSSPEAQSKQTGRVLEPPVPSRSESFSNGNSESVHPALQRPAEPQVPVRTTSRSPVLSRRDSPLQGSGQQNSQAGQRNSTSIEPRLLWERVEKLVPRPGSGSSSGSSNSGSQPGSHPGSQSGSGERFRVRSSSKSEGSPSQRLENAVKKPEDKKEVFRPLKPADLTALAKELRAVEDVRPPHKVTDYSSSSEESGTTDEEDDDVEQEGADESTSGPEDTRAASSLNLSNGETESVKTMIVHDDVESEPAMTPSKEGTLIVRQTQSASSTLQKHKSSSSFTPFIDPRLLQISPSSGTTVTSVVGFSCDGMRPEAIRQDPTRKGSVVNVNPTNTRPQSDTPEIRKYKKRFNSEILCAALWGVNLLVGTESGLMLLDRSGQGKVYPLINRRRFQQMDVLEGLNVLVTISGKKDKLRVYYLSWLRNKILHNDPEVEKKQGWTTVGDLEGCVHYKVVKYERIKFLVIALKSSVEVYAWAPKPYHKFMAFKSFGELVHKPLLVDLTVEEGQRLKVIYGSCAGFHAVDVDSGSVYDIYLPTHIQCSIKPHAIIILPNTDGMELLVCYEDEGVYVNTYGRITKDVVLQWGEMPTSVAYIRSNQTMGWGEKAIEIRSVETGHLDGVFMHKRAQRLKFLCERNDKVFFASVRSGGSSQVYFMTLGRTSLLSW
BDNF/NT-3 growth factors receptor (Homo sapiens), sequence (Q16620 32-822 limits assumed): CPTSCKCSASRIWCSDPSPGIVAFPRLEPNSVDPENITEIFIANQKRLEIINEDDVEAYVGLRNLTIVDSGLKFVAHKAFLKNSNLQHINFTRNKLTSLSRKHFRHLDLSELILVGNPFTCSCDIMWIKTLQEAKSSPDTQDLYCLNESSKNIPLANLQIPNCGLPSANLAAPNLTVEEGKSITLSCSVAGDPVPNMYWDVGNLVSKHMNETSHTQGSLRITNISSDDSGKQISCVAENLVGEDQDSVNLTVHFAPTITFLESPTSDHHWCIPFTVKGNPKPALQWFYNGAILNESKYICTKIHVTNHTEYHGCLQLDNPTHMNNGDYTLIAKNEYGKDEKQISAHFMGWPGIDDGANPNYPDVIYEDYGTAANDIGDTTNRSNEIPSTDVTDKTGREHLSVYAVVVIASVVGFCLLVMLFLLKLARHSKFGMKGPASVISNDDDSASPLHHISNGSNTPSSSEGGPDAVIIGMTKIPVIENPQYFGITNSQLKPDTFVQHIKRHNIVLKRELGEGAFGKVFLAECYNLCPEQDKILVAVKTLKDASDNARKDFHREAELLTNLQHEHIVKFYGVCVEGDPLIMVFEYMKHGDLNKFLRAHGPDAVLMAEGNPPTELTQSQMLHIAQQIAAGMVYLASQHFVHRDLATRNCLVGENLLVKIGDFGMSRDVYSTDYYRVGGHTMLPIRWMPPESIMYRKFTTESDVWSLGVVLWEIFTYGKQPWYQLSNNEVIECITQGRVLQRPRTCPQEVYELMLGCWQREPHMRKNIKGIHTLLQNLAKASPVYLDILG
Aurora kinase B (Homo sapiens), sequence (Q96GD4 whole entry): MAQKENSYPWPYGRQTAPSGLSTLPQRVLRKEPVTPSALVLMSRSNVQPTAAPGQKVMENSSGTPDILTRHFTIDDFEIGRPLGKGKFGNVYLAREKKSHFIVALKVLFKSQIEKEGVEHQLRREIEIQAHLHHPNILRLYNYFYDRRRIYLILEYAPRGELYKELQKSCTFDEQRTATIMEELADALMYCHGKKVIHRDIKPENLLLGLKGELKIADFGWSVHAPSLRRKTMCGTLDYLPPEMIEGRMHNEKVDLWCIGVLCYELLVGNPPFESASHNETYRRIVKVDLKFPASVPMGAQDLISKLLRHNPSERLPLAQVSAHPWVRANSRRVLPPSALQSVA

In the case of `Nc1nccc(-c2c(-c3ccc(F)cc3)ncn2C2CCC(O)CC2)n1` (stereo not given), the inhibition is -0.08% in experiment [1]; 1.41% in [2]; 5.91% in experiment [3]; 2% in experiment [4]; 11.3% in [5]; 1.58% in experiment [6]. Besides, the inhibition is 19.2% in experiment [7]; -2.03% in experiment [8]; -0.22% in [9]; -2.33% in experiment [10]; 22% in experiment [11]; -3.41% in [12]. The inhibition in experiment [13] is 4.15%; in [14], -1.77%; in [15] it was -2.2%; in [16] it was -0.75%; in experiment [17], 9.11%; in experiment [18], 2.53%. Besides, the figures for the inhibition in [19] and in experiment [20] were 16.2% and 9.24%, respectively.
Consider `O=C(Nc1n[nH]c2nc(-c3ccco3)ccc12)C1CC1`, for which the inhibition in experiment [1] was 3.29%; in experiment [2], 0.95%; in experiment [3], 2.36%; in experiment [4] it was 1.6%; in [5] it was 5.42%; in [6] it was 2.21%. Also, the inhibition in experiment [7] was 2.84%; in experiment [8], -1.75%; in [9] it was -0.72%; in experiment [10] it was 2.22%; in [11], 11.4%; in experiment [12] it was 1.7%. Also, the inhibition came out at 8.39% in experiment [13]; 1.88% in experiment [14]; 7.39% in [15]; 4.1% in [16]; 9.62% in experiment [17]; 0.49% in [18]. Moreover, the inhibition in [19] came out at 4.84%; in experiment [20], 4.17%.
In the case of `O=C1NC(=O)C(c2cccc(Cl)c2)=C1Nc1ccc(Cl)c(C(=O)O)c1`, the inhibition was -0.54% in experiment [1]; 0.88% in experiment [2]; 1.89% in experiment [3]; 1.02% in [4]; 2.72% in experiment [5]; 2.81% in experiment [6]. Further, the inhibition is 2.53% in experiment [7]; -0.74% in experiment [8]; 9.31% in [9]; 2.92% in experiment [10]; 8.62% in experiment [11]; 0.94% in experiment [12]. For the same compound, the inhibition in [13] was 8.32%; in experiment [14] it was 5.84%; in experiment [15], -0.75%; in [16] it was 4.75%; in experiment [17] it was 6.92%; in [18], 0.39%. In addition, the inhibition in experiment [19] amounted to 2.05%; in [20] it was 2.67%.
On to `CN(C)CCCNc1nccc(-c2c(-c3ccc(F)cc3)nn3cc(C(F)(F)F)ccc23)n1`, for which the inhibition in experiment [1] was 2.77%; in experiment [2] it was 4.65%; in experiment [3], 0.51%; in experiment [4], 2.89%; in experiment [5], 2.21%; in [6], -0.89%. For the same compound, the inhibition in experiment [7] is 0.21%; in experiment [8], -7.47%; in experiment [9], 8.76%; in experiment [10] it was -2.9%; in experiment [11] it was 6.4%; in [12], 0.91%. In addition, the inhibition was 6.92% in experiment [13]; -1.31% in experiment [14]; -0.03% in experiment [15]; 2.34% in experiment [16]; 7.46% in experiment [17]; 4.09% in [18]. In addition, the inhibition in [19] amounted to 7.36%; in experiment [20] it was 5.21%.
In the case of `COc1cccc(/C=N/Nc2ncnc3c2cnn3-c2cccc(OC)c2)c1`, the inhibition in experiment [1] stood at 4.58%; in experiment [2] it was 2.99%; in experiment [3] it was 5.56%; in [4], 1.57%; in experiment [5], 2.15%; in [6], 3.48%. For the same compound, the inhibition in [7] is 2.61%; in [8], -3.27%; in experiment [9] it was 9.42%; in experiment [10], 2.87%; in experiment [11] it was 3.52%; in experiment [12] it was 2.75%. Also, the inhibition is 5.96% in experiment [13]; 0.31% in experiment [14]; 3.9% in experiment [15]; 5.31% in [16]; 6.35% in experiment [17]; -0.07% in experiment [18]. The inhibition in experiment [19] turned out to be 2.67%; in experiment [20] it was 7.63%.
Take `O=C1Nc2ccc(I)cc2C1=Cc1cc(Br)c(O)c(Br)c1`: the inhibition in experiment [1] came to 7.89%; in experiment [2] it was 2.53%; in experiment [3], 5.74%; in [4], 1.67%; in experiment [5], 6.01%; in [6], 7.46%. Moreover, the inhibition in experiment [7] was 6.98%; in experiment [8], -1.21%; in experiment [9], 13.3%; in [10], 3.6%; in [11], 9.69%; in experiment [12], 1.83%. Moreover, the inhibition in [13] came to 3.08%; in experiment [14], 0.09%; in experiment [15] it was 4.11%; in experiment [16], 4.81%; in experiment [17], 7.92%; in experiment [18], 0.93%. For the same compound, the figures for the inhibition in [19] and in experiment [20] were 3.6% and 31.7%, respectively.
